Among the data in PubChem BioAssay AID1456 (Vanderbilt High Throughput Screening Facility, 2008) are B-score of Tl+ flux slope (higher = more flux/activation; lower = inhibition) values, retold here.

Out of some 190,000 compounds screened, about 4,100 (2.2%) were called active. The sample holds actives, similar compounds and a random draw of the others, so the mix is not that of the screen. A number with no mark means an inactive call.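 How the source made its calls: active means thallium flux slope and its plate-corrected score both differing from the plate sample mean at a set confidence after two filtering rounds, in either direction; inactive means the rest.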

Chain of Solute carrier family 12 member 5 (Homo sapiens) (Q9H2X9 whole entry, looked up): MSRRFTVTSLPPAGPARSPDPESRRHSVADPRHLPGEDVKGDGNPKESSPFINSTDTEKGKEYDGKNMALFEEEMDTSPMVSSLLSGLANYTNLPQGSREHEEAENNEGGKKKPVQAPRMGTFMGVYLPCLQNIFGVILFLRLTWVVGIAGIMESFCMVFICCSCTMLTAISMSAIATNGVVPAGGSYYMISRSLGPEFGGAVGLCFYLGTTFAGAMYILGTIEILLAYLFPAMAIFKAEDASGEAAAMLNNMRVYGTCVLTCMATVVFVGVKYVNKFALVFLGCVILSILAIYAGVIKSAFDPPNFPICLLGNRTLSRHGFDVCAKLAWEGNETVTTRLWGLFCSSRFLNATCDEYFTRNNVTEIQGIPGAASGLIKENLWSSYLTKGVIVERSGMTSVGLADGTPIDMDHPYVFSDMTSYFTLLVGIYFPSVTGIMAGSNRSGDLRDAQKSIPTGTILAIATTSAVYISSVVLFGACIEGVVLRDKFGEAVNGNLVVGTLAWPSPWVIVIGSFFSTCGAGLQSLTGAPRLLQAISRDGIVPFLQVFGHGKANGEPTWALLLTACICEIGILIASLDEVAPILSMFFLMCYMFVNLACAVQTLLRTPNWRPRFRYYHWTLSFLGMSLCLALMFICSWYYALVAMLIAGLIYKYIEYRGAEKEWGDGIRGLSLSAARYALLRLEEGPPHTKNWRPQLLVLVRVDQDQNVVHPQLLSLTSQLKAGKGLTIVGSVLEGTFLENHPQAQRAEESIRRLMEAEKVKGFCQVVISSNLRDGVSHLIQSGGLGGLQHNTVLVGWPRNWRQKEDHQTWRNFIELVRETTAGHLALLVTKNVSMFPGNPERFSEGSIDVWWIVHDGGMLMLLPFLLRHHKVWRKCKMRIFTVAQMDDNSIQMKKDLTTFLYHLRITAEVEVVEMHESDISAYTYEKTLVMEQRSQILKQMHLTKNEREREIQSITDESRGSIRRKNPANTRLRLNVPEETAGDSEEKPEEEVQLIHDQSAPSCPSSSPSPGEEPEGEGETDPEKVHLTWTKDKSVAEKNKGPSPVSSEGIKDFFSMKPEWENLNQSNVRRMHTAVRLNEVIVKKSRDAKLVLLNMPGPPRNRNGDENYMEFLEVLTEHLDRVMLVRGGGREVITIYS

This assay concerns the target Solute carrier family 12 member 5 (Homo sapiens) (UniProt Q9H2X9). Nature of the assay: modulation of human KCC2 ion transport – cell-based, HEK293 KCC2, FluoZin-2 fluorescence, MLSMR, primary screen (AID 1456).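 Further: slope of fluorescence scaled to starting intensity during 10 to 20 s after thallium.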 To be noted: KCC2 cells, thallium flux FluoZin-2 fluorescence; at 10 µM.
As for `O=C(Nc1ccccc1)/C(=C/c1ccc([N+](=O)[O-])cc1)NC(=O)c1ccccc1`, the B-score of Tl+ flux slope (higher = more flux/activation; lower = inhibition) was 0.951.
Regarding `Cc1ccc(C(=O)NNc2ncnc3ccccc23)cc1`, the B-score of Tl+ flux slope (higher = more flux/activation; lower = inhibition) is 0.377.
For `CCOC(=O)c1cnc(COc2ccccc2Cl)[nH]c1=O`, the B-score of Tl+ flux slope (higher = more flux/activation; lower = inhibition) is 1.26.
Take `Cc1cccc(OCC(=O)NC(=S)Nc2ccccc2N2CCOCC2)c1`: the B-score of Tl+ flux slope (higher = more flux/activation; lower = inhibition) is 8.7 (active).
As for `COC(=O)c1ccc(COc2cc([N+](=O)[O-])cc3cccnc23)cc1`, the B-score of Tl+ flux slope (higher = more flux/activation; lower = inhibition) is 0.95.
Regarding `COc1ccc2c(CN3CCN(S(=O)(=O)c4cccs4)CC3)cc(=O)oc2c1`, the B-score of Tl+ flux slope (higher = more flux/activation; lower = inhibition) is -3.36.
Then `CC(=O)c1ccc(S(=O)(=O)Nc2ccc(C(=O)NCC(c3ccccc3)N(C)C)cc2)cc1` (stereo not given), with 0.133; and `Cc1c(NC(=O)CSc2nnnn2-c2ccc(C(=O)O)cc2)c(=O)n(-c2ccccc2)n1C`, with 1.95; and `CCC(C)N1C(=S)SC(C)(C)C1N(O)C(=O)NC1CCCCC1` (stereo not given), with 0.793.
For `C=CCn1c(=S)[nH]c2scc(-c3ccco3)c2c1=O`, the B-score of Tl+ flux slope (higher = more flux/activation; lower = inhibition) is 111 (active).
On to `CCOc1cccc(/C=N/N2C(=O)CSC2=S)c1O`, for which the B-score of Tl+ flux slope (higher = more flux/activation; lower = inhibition) is 5.34 (active).
With `Cc1ccc(-c2csc(NNC(=O)c3ccccc3)n2)cc1`, the B-score of Tl+ flux slope (higher = more flux/activation; lower = inhibition) is -5.47.
Regarding `Cc1ccc(-n2[nH]c(C)c(/C=N/N3C(=O)c4cccc5cccc(c45)C3=O)c2=O)cc1`, the B-score of Tl+ flux slope (higher = more flux/activation; lower = inhibition) was 41.4 (active).
Turning to `C/C(Cc1ccccc1)=N\NC(=O)CNC(=O)c1ccc2c(c1)OCCO2`, the B-score of Tl+ flux slope (higher = more flux/activation; lower = inhibition) was 0.0985.
As to `CCCCN1CCNC1=S`, the B-score of Tl+ flux slope (higher = more flux/activation; lower = inhibition) is -0.472.
Regarding `Cc1c(NC(=O)CN2C(=O)C(=O)N(Cc3ccccc3)C2=O)c(=O)n(-c2ccccc2)n1C`, the B-score of Tl+ flux slope (higher = more flux/activation; lower = inhibition) was 0.0462.
`CC(=O)Oc1ccccc1C(=O)Nc1ncc([N+](=O)[O-])s1`: the B-score of Tl+ flux slope (higher = more flux/activation; lower = inhibition) is -3 (active).
As for `CC1(C)CC(CNCCC(c2ccc(F)cc2)c2ccco2)CCO1` (stereo not given), the figure is -2.25; as for `Cn1cc(S(=O)(=O)NC(c2ccccc2)c2ccccc2)c(=O)n(C)c1=O`, 1.52.
Consider `COc1cc2c(cc1/C=C1/NC(=O)N(c3ccccc3)C1=O)OCO2`, for which the B-score of Tl+ flux slope (higher = more flux/activation; lower = inhibition) was 0.747.
Take `S=C(Cc1ccc(Cl)cc1)N1CCOCC1`: the B-score of Tl+ flux slope (higher = more flux/activation; lower = inhibition) was 0.203.
`CCOC(=O)C1CCCN(C(=O)C2CCN(c3nnc(-n4cccc4)s3)CC2)C1` (stereo not given): the B-score of Tl+ flux slope (higher = more flux/activation; lower = inhibition) is -0.42.
For the compound `NC(=O)c1c(Nc2nc3c(F)cccc3s2)sc2c1CCCC2`, the B-score of Tl+ flux slope (higher = more flux/activation; lower = inhibition) is -0.0899.
In the case of `CCN1CCN(c2nc(Nc3cccc(F)c3)nc(N)c2[N+](=O)[O-])CC1`, the B-score of Tl+ flux slope (higher = more flux/activation; lower = inhibition) was -0.953.
Consider `NC(=O)C1(C(N)=O)OC1c1ccc(Cl)cc1Cl` (stereo not given), for which the B-score of Tl+ flux slope (higher = more flux/activation; lower = inhibition) is 0.213.
Consider `COC(=O)C1=C(C)N=C2SC(C)C(=O)N2C1/C=C/c1ccccc1` (stereo not given), for which the B-score of Tl+ flux slope (higher = more flux/activation; lower = inhibition) was 0.122.
For the compound `Cc1ccc(C)c(NC(=O)C(OC(=O)c2ccc(C)s2)c2ccccc2)c1` (stereo not given), the B-score of Tl+ flux slope (higher = more flux/activation; lower = inhibition) was 0.676.
Then `COc1cc(NC(=O)c2cccnc2SC)cc(OC)c1`, with 0.553; and `Nc1ccc(N=Nc2ccccc2Cl)c(N)n1`, with -0.811; and `CCn1cc(C(=O)NCCCN2CCCCCC2)c(=O)c2cc(S(=O)(=O)N3CCc4ccccc4C3)ccc21`, with 0.575.
Then `CCOC(=O)C1CCN(CCC(=O)Nc2cccc(C)c2)CC1`, with 0.406; and `Cc1ccc(-c2nnn(CC(=O)N(Cc3ccco3)C(C(=O)NC(C)(C)C)c3ccncc3)n2)o1` (stereo not given), with -1.04; and `O=C(Nc1ccc(Br)cn1)c1ccc([N+](=O)[O-])o1`, with 0.106.
Regarding `O=C1CC(c2cccc(F)c2)C2=C(CCCC2=O)N1` (stereo not given), the B-score of Tl+ flux slope (higher = more flux/activation; lower = inhibition) is -0.124.
`Cc1onc(-c2ccccc2)c1C(=O)NNC(=S)NC(=O)c1ccc(F)cc1`: the B-score of Tl+ flux slope (higher = more flux/activation; lower = inhibition) was 8.51 (active).
On to `CC1CCN(Cc2nc(-c3ccc(Cl)cc3)no2)CC1`, for which the B-score of Tl+ flux slope (higher = more flux/activation; lower = inhibition) was -0.00541.
Regarding `O=S(=O)(Nc1ccc(OC(F)(F)F)cc1)c1cccc2nonc12`, the B-score of Tl+ flux slope (higher = more flux/activation; lower = inhibition) was -0.299.
As for `O=C(Cn1c(-c2ccc(Cl)cc2)noc1=O)N1CCN(c2ccccc2F)CC1`, the figure is -4.49 (active).
On to `Cc1cc(NC(=O)CN2CCCC(C)C2)n(-c2nc3ccccc3s2)n1` (stereo not given), for which the B-score of Tl+ flux slope (higher = more flux/activation; lower = inhibition) is 0.312.
For the compound `CNC(=O)c1csc(Cc2c(Cl)sc3ccc(Cl)cc23)n1`, the B-score of Tl+ flux slope (higher = more flux/activation; lower = inhibition) is -0.799.
